Potency and affinity values are given separately. Results filed as inconclusive are left out. A number with no mark means an inactive call.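 The calls were made as follows: active = fluorescence drops from fewer live microbes, with half-maximal dose at most ten times the top valid tested dose; inconclusive = flat curve with 30 to 70% inhibition, or poor fit; inactive = the rest, including signal rises.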
experiment: Candida growth inhibition combined with fluconazole – CaCi-2 strain, Alamar Blue, dry powder, set 3, dose response (AID 488907); conditions: C. albicans CaCi-2 (fluconazole-resistant clinical isolate) + fluconazole, 48 h; series mostly up to 6 µM; activity change, negative = inhibition: at the top concentration

| SMILES | activity change, negative = inhibition |
| --- | --- |
| Cc1cccc(N2CCN(C(=O)c3ccc(Cl)cc3)CC2)n1 | -6.9% |
| O=C(c1ccc(Cl)cc1)N1CCN(c2cnccn2)CC1 | -15.4% |
| O=C(c1ccc(Cl)cc1)N1CCN(c2cccc(C(F)(F)F)n2)CC1 | 83.2% |
